# Bioassay records: PubChem, several laboratories
# aDG glyco act: alpha-DG glycosylation activation; activation, % at 10 µM; AID 624168; Pro5-aDG cells, alpha-DG glycosylation AlphaScreen (IIH6); 0% Pro5, 100% B10-LARGE cell signal; hit rate 0.22% among 360,000;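 active = activation of at least 8% versus controls, or a plate z-score of at least 8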;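 also: Pro5 are CHO cells carrying HIG-tagged alpha-DG that lacks glycosylation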
# Cardio protect: protects H9c2 cardiomyocytes from peroxide injury. H2O2 injury protection, ATPLite, 2 h. protection from H2O2 cell death, % at 20 µM. hit rate 0.63% among 360,000. AID 588492;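 active = compounds giving at least 50% protection of heart cells from peroxide-induced death in the single-dose screen, raw or plate-pattern-corrected value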
# N-glyco inh: blocks N-linked glycosylation in D54 reporter cells; D54 ERlucT glycosylation luciferase reporter, 24 h; percent of 100 nM tunicamycin response; reporter increase, % at 12.5 µM; hit rate 0.23% among 360,000;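 active = mean luciferase reporter signal, scaled so untreated is 0 and the glycosylation-blocking control 100, at or above a set limit in every replicate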;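 also: luciferase carries N-glycosylation sites so blocking glycosylation raises the light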
# Vif imaging: inhibitors of HIV Vif. HEK293T cells, Vif self-association by quenched fluorescence, imaging, 24 h. inhibition, % at 7.49 µM. hit rate 0.35% among 340,000. AID 602346; in the data active = inhibition above about 50%, passing the limit was not always enough
# ARNT-TACC3 inh: disrupts binding between human ARNT and TACC3 | AlphaScreen His-ARNT PAS-B/GST-TACC3 binding, luminescence; TACC3 fragment carries E629A point mutation | Q9Y6A5 | hit rate 0.66% among 390,000 | inhibition, % at 9.99 µM;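 active = mean inhibition of replicates at least 50% and at least half of replicates each reaching 50%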
# AlphaScreen ctr: counter-screen for ARNT/TACC3 inhibitors: AlphaScreen artifacts; AID 651705; His-ARNT PASB-GST AlphaScreen artifact counter-screen, luminescence; AC50, µM (titrated, usually from 68 µM); hit rate 50% among 1,200; shares compounds with ARNT-TACC3 inh;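 active = every separate test run was called active for a drop in luminescence, with AC50 within twice the top valid dose, actives reach about 71 µM in these data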
# A number is an active result; – = inactive; · = no result given; + = active, no number. Shown are actives, neighbours in structure and some others; about 1.7% of the full set was active somewhere.
SMILES,aDG glyco act,Cardio protect,N-glyco inh,Vif imaging,ARNT-TACC3 inh,AlphaScreen ctr
O=C(CSc1n[nH]c(-c2ccncc2)n1)Nc1ccc(F)cc1,–,–,–,–,–,·
C[C@@H]1CN([C@@H](C)CO)C(=O)c2cc(Br)cnc2O[C@H]1CN(C)Cc1ccncc1,·,·,·,·,–,·
Cc1cccc(C(=O)Nc2nnc(-c3ccco3)o2)c1,–,–,–,–,56,–
COc1ccc(CNC(=O)C[C@@H]2C=C[C@H](NC(=O)c3ccc4c(c3)OCO4)[C@@H](CO)O2)cc1,·,·,·,·,–,·
CCC(=O)Nc1ccc2c(c1)C(=O)N(C)C[C@H](OC)[C@@H](C)CN(CCc1ccccc1)[C@@H](C)CO2,·,·,·,·,–,·
CO[C@H]1CN(C)C(=O)c2cc(NC(=O)C3CC3)ccc2OC[C@H](C)N(Cc2cccc(F)c2)C[C@@H]1C,·,·,·,·,–,·
C/C(=N/NC(=O)c1ccncc1)c1cc2ccc(O)cc2oc1=O,–,–,–,–,57,–
O=C(CNS(=O)(=O)c1ccc([N+](=O)[O-])cc1)N/N=C/c1ccc(O)cc1O,–,55,–,–,63,–
CCCNC(=O)Nc1ccc2c(c1)OC[C@H](C)N(C(=O)c1ccccc1F)C[C@@H](C)[C@@H](OC)CN(C)C2=O,·,·,·,·,53,–
CC1(C)CC(=O)C=C(Nc2ccccc2N)C1,–,–,–,–,51,–
CCOC(=O)c1cnc(-n2nc(C)cc2C)nc1Oc1ccccc1F,–,–,–,–,·,·
O=C(NCc1ccccc1)[C@H]1N[C@H]2c3ccc(-c4ccccc4)c(=O)n3C[C@H]2[C@@H]1CO,·,·,·,·,–,·
Cc1cc(C)n(S(=O)(=O)c2ccc(Cl)cc2)n1,–,–,–,–,+,–
Cc1cc(=O)[nH]c(-n2[nH]c3c(c2=O)CCCC3)n1,–,–,–,–,58,–
CCOC(=O)c1cnc2nc(N3CCOCC3)nn2c1N,–,–,–,–,–,·
O=C(N[C@H]1CC[C@@H](CCn2cc(-c3ccccn3)nn2)O[C@@H]1CO)c1ccc(F)cc1,·,·,·,·,112,45µM
O=C(/C=C\c1ccccc1[N+](=O)[O-])Nc1ccccc1,–,–,–,–,–,·
O=C(N[C@@H]1CC[C@@H](CCn2cc(-c3ccccn3)nn2)O[C@H]1CO)c1ccc(F)cc1,·,·,·,·,75,47µM
O=C(NCc1ccccc1)c1cc(-c2ccccc2)on1,·,·,·,·,·,–
Cc1cccc(NC(=O)Nc2ccc(Oc3c(F)c(F)c(F)c(F)c3F)cc2)c1,–,–,–,–,–,·
Cc1ccc(CNC(=O)c2cc(-c3ccccc3)on2)cc1,·,·,·,·,·,–
COC(=O)C[C@@H]1CC[C@@H](NS(=O)(=O)c2ccc(OC)cc2)[C@H](CO)O1,·,·,·,·,58,–
C[C@@H]1CN([C@@H](C)CO)C(=O)Cc2cc(NC(=O)Nc3cccc4ccccc34)ccc2O[C@H]1CN(C)Cc1ccc(Oc2ccccc2)cc1,·,·,·,·,72,14µM
CS(=O)(=O)N1[C@H](C(=O)NC2CCC2)[C@@H](CO)[C@@H]2Cn3c(ccc(-c4ccccc4)c3=O)[C@@H]21,·,·,·,·,–,·
Cc1ccc(C(=O)Nc2nnc(-c3ccco3)o2)cc1C,–,–,–,–,–,·
SMILES,aDG glyco act,Cardio protect,N-glyco inh,Vif imaging,ARNT-TACC3 inh,AlphaScreen ctr
C[C@H](CO)N1C[C@H](C)[C@H](CN(C)C(=O)Nc2ccc3c(c2)OCO3)Oc2c(NC(=O)c3ccncc3)cccc2C1=O,·,·,·,·,–,·
CO[C@H]1CN(C)C(=O)c2ccc(NC(=O)NC(C)C)cc2OC[C@H](C)N(Cc2ccccn2)C[C@H]1C,·,·,·,·,–,·
C[C@@H]1CN([C@H](C)CO)C(=O)Cc2cc(N(C)C)ccc2O[C@H]1CN(C)Cc1ccc(Oc2ccccc2)cc1,·,·,·,·,52,15µM
CC1CCCC(C)N1C(=O)COC(=O)c1cc([N+](=O)[O-])ccc1N1CCOCC1 (configuration not stated),–,–,–,–,–,·
COc1ccc(-c2nc(C#N)c(N3CCCCC3)o2)cc1,–,–,–,–,54,71µM
COc1ccc(Nc2nc(N)nc(CN3CCOCC3)n2)cc1,–,–,–,–,40,–
COCCOC(=O)C1=C(C)NC(C)=C(C(=O)OC(C)C)C1c1cccc([N+](=O)[O-])c1 (configuration not stated),–,–,–,–,–,·
O=C(CSc1n[nH]c(-c2ccccn2)n1)Nc1ccc(F)cc1,–,–,–,–,70,11µM
Cc1ccc(C(=O)Oc2ccc(/C=C3\C(=N)N4N=C(N5CCOCC5)SC4=NC3=O)cc2)cc1,–,–,–,–,56,–
COc1ccc(-c2cc(NCc3ccccn3)n3ncnc3n2)cc1,–,–,–,·,52,–
CN1CCN(C(=O)c2cc(-c3ccccc3)on2)CC1,–,–,–,–,–,–
CC(C)NC(=O)N(C)C[C@H]1Oc2ccc(N(C)C)cc2CC(=O)N([C@@H](C)CO)C[C@@H]1C,·,·,·,·,60,–
O=C(c1cc2ccccc2oc1=O)N(Cc1cccs1)Cc1cccs1,–,–,–,–,–,·
COc1ccc(NC(=O)N[C@@H]2CC[C@H](CC(=O)NCc3ccccn3)O[C@@H]2CO)cc1,·,·,·,·,–,·
C[C@@H]1CN([C@@H](C)CO)C(=O)c2cc(NC(=O)C3CC3)ccc2O[C@H]1CN(C)C(=O)Nc1ccc(F)cc1,·,·,·,·,55,–
Cc1cc(C)c(S(=O)(=O)N2CCCC2)c(C)c1,–,–,–,–,–,·
Nc1nonc1-n1nnc(C(=O)N/N=C/c2ccccc2)c1CN1CCc2ccccc21,–,–,–,–,–,·
Nc1nc(CN2CCN(Cc3ccccc3)CC2)nc(Nc2ccc3c(c2)OCCO3)n1,–,–,47,–,60,–
O=C(C1CC1)N1CCc2cc(Br)cc(S(=O)(=O)NCc3ccccn3)c21,–,–,–,–,52,–
O=C(Nc1nc(-c2ccccn2)cs1)C1CCCC1,–,–,–,–,59,–
Cc1noc(C)c1S(=O)(=O)N(C)C[C@@H]1Oc2ccc(NC(=O)CCCN(C)C)cc2C(=O)N([C@H](C)CO)C[C@@H]1C,·,·,·,·,–,·
CSCCC(=O)Nc1nc(-c2ccccn2)cs1,–,–,–,–,58,71µM
CN1CCN(C(=O)C[C@H]2C[C@H]3c4cc(NC(=O)Cc5ccncc5)ccc4O[C@H]3[C@@H](CO)O2)CC1,·,·,·,·,–,·
O=C(CSc1nnc(-c2ccccn2)o1)Nc1ccccc1,–,–,–,–,·,·
Cn1c(=N)n(CC(=O)c2ccccc2)c2ccccc21,–,–,–,–,·,·
COc1ccc(C2C(C#N)=C(N)Oc3c2ccc2cccnc32)cc1OC (configuration not stated),–,–,–,–,62,–
CCOC(=O)C1CCN(C(=O)COC(=O)c2ccc([N+](=O)[O-])o2)CC1,–,–,–,–,33,–
CSc1nnc(-c2cc3c(s2)-c2ccccc2CC3)o1,–,–,–,–,–,·
